Screens from PubChem.
This is one part of a sample in which hits are shown more often than they occur.
NS1 inh – blocks influenza NS1 protein function; Potency, µM (highest dose often 46.1 µM); 0.4% of 270,000 active; calls by dose curve; note: actives are rising curves; nearly all actives have a fitted effect of over 50% in size
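S. cerevisiae expressing influenza A NS1, grown in glucose, washed, then diluted 1:100 into pH 6.0 -URA galactose medium with 23 nl compound. Growth recovery read as OD600; NS1-free strain serves as control.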
LmPK inh – LmPK (Leishmania mexicana) enzyme inhibition; Potency, µM (highest dose often 57.5 µM), actives largely listed as inhibitors; Q27686; 0.37% of 290,000 active; purified LmPK, Kinase-Glo ATP luminescence, 1 h
Target sequence (Q27686 whole entry, looked up): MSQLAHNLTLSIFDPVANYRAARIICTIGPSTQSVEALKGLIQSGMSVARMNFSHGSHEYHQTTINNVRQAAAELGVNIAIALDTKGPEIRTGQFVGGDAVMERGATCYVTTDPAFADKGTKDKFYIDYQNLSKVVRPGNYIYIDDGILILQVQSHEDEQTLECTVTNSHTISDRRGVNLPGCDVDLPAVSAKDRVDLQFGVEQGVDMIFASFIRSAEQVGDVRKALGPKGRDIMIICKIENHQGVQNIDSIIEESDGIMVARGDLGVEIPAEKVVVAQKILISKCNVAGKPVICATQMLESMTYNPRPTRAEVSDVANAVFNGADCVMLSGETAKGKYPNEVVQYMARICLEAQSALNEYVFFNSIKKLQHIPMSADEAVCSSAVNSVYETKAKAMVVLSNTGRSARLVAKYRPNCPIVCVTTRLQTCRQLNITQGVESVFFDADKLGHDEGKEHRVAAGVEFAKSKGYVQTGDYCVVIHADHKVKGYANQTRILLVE
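ATP generated from ADP (0.1 mM) and PEP (0.5 mM) by 0.1 nM LmPK over 1 h at room temperature (pH 7.2 imidazole buffer) was detected by coupled luciferase luminescence. Values were normalized to uninhibited and no-enzyme wells.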
Cycloheximide cs – affects cycloheximide protein synthesis inhibition readout, counter-screen; cell reporter, cycloheximide protein synthesis inhibition counterscreen; max response, %; 12% of 300,000 active; in the data active = max response mostly above about 13%, no sharp cut-off; inactive = mostly below about 14%; note: read at 38.3 µM for the half of the compounds with a filed dose
SARS PLP yeast – inhibitors of SARS-CoV papain-like protease in yeast; 0.19% of 330,000 active; S. cerevisiae expressing SARS-CoV PLpro, growth rescue; Potency, µM (titrated, usually from 32.9 µM), actives largely listed as activators; calls by dose curve; note: nearly all actives have a fitted effect of over 55% in size
TbPYK inhibitor – T. brucei pyruvate kinase inhibition; Q57TT1; TbPYK enzyme, Kinase-Glo Plus ATP luminescence, 45 min; Potency, µM (highest dose often 76.8 µM), usual class: inhibitors; 0.12% of 410,000 active; note: nearly all actives have a fitted effect of over 50% in size
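Luminescence from Kinase-Glo Plus, added after a 45-minute room-temperature reaction, served as the end-point read-out. The enzyme and substrate were preincubated with compound before ADP (130 uM final) initiated turnover. Concentration-effect curves came from normalized qHTS data.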
Shiga toxin inh – Shiga toxin inhibition; inhibition, % at 38.7 µM; AID 2315; Vero cells, Shiga toxin protein synthesis inhibition reporter; 9.2% of 290,000 active; in the data active = inhibition mostly above about 28%, no sharp cut-off; inactive = mostly below about 43%
A number is an active result; - = inactive; ? = inconclusive; . = not tested or not shown; + = active, no number; [ ] = remark or other dose. Unless noted, calls come from the whole dose curve; as a rule, active = well fitted curve in the direction sought with a large enough effect; inconclusive = small, poorly fitted or top-dose-only effect, or another doubt; inactive = no such curve, though single readings can be large; an effect the other way counts as inactive or inconclusive.

SMILES | NS1 inh | LmPK inh | Cycloheximide cs | SARS PLP yeast | TbPYK inhibitor | Shiga toxin inh
C=CC[C@H](CC(=O)N(CCO)Cc1ccccc1)C(=O)NCCOC(=O)[C@@H](CC=C)CC(=O)OC(C)(C)C | . | . | . | - | - | .
COc1cccc(-c2cc(C(=O)N/N=C/c3ccco3)c3ccccc3n2)c1 | ? | - | 25.5 | - | - | 66.9
O=C(c1cc2c(s1)-c1ccccc1OC2)N1CCc2ccccc2C1 | - | - | 87.1 | - | - | 56.4
CC(=O)NNC(=S)NCCc1ccccc1 | . | - | - | - | - | -
O=C(/C=C/c1ccc(O)cc1)c1ccc(O)cc1O | - | - | 29.2 | - | - | -
CC(=O)Nc1ccccc1NS(=O)(=O)c1ccccc1NO | . | . | - | . | . | -
O=C(O)C1C2CCC(C2)C1C(=O)N1CCCC1 (centres undefined) | - | - | - | - | - | -
O=C(/C=C/c1ccccc1)Nc1sc2c(c1C(=O)O)CCC2 | - | - | 25 | - | - | 41
CCOc1ccc2[nH]c(=O)c(CN(Cc3ccco3)Cc3nnnn3Cc3ccccc3)cc2c1 | - | - | - | - | - | -
COc1ccc(Nc2cccc(Cl)c2)c(C(=O)O)c1 | - | - | - | - | - | -
Cc1ccc2oc(Nc3nc(C)c(C)c(C)n3)nc2c1 | - | - | 37 | - | - | 88
O=S(=O)(Nc1ccc(-c2ccc(N3CCCC3)nn2)cc1)c1ccc(OC(F)(F)F)cc1 | . | . | . | . | - | .
Cc1ccc(OCC(=O)Nc2cc3nn(-c4ccccc4)nc3cc2C)cc1 | . | . | . | . | - | .
CN(C)CCCN(C(=O)c1ccco1)c1nc2cc3c(cc2s1)OCO3 | - | - | 12 | - | - | -
COc1cc(/C=C/C(=O)c2ccc3c(c2)OCCO3)cc(OC)c1OC | - | - | - | - | - | -
O=c1[nH]cnc2c1oc1ccccc12 | - | - | 34 | - | - | 70
COc1ccc(NC(=O)c2cc(C)no2)cc1Cl | - | - | - | - | - | -
Cc1ccsc1C(=O)OCC(=O)N1CCN(C(=O)c2ccco2)CC1 | . | - | - | - | - | 26.3
COc1ccc(-c2nnc(-c3ccc(C)cc3)o2)cc1 | - | - | 19 | - | - | 82
CC(C)CC(=O)NC(=S)Nc1ccc(CN2CCOCC2)cc1 | - | - | - | - | - | 33
Cc1ccc(CNc2nc3ccccc3s2)s1 | - | - | - | - | - | -
COc1ccc(-c2noc(N3CCC(C(=O)NCCCN4CCCC(C)C4)CC3)n2)cc1 (centres undefined) | - | - | + | - | - | -
Cc1ccc(C(=O)O/N=C(\N)c2ccc(Br)cc2)cc1 | - | - | 33 | - | - | 60
Cc1ccc2nc(-c3sc4nc(C)cc(C)c4c3N)[nH]c2c1 | - | - | 26 | - | - | 43
O=C(O)c1ccccc1C(=O)NNc1cccc(Cl)n1 | - | - | 48.8 | - | - | 97.5
SMILES | NS1 inh | LmPK inh | Cycloheximide cs | SARS PLP yeast | TbPYK inhibitor | Shiga toxin inh
Nc1nc2ccc(-c3nc4ccccc4o3)cc2s1 | - | - | 36 | - | - | 13
O=C1Nc2ccccc2C1=Nc1ccc2[nH]c3ccccc3c2c1 | . | . | . | . | - | .
O=c1cc(/C=C/c2c(F)cccc2Cl)[nH]c2ccccc12 | - | - | 54 | - | - | 63
Fc1ccccc1CSc1nnnn1-c1ccc2c(c1)OCO2 | - | - | 16 | - | - | -
Cc1ccc(NC(=O)c2ccc(CN3CCc4ccccc4C3)cc2)cc1 | - | - | - | - | - | -
COC(=O)c1ccc2c(c1)c(I)c(-c1ccc(OC)cc1)n2C | . | . | 37 | . | . | +
COc1ccc(Nc2nc3cc(Cl)c(Cl)cc3n3cnnc23)cc1Cl | . | . | . | . | - | .
CC(C)(O)[C@H]1Cc2cc3ccc(=O)oc3cc2O1 | - | - | 39 | - | - | 82
O=C(c1ccc(C#CC2(O)CCCCC2)cc1)N1CCN(C(c2ccccc2)c2ccccc2)CC1 | - | - | 21 | - | - | -
Fc1ccc(CNC(=S)Nc2ccc(Cl)cc2Cl)cc1 | - | - | - | - | - | -
CCC(=O)N1CCc2cc(Br)cc(S(=O)(=O)N3CCCC(C(=O)Nc4ccc(OC)cc4OC)C3)c21 (centres undefined) | . | . | . | . | - | .
Cc1cccc(NC(=O)CN2C(=O)N/C(=C/c3ccc(C)o3)C2=O)c1 | - | - | - | - | ? | -
CC(Cc1cccs1)NC(=S)Nc1ccc(Cl)cc1 (centres undefined) | - | - | 21 | - | - | 45
CC(C)[C@@H](C(=O)O)N1C(=O)c2ccccc2C1=O | - | . | . | . | . | .
